From the supplement of paper PMC9492666 come the findings set out here.

The structures appear in SMILES notation.

The test system of assay [1] is HCC1937. The assay can be described thus: relative cell viability, compound + RSL3, vs DMSO (fraction of DMSO control); higher = less growth inhibition. To be noted: 72 h.
Assay [2] relates to MDA-MB-231. Described as above. To be noted: 72 h.
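Also: breast cancer cell viability read out with the CCK-8 kit after co-treatment of each compound with the ferroptosis inducer RSL3.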

As for `CCCCCCCCCc1ccc(B(O)O)cc1` [4-Nonylphenylboronic acid] + COC(=O)c1ccc([C@H]2c3[nH]c4ccccc4c3C[C@H](C(=O)OC)N2C(=O)CCl)cc1 [RSL3], the relative cell viability came to 0.546 in assay [1] and 0.732 in assay [2].

Turning to `COc1ccc(-n2c(SCCCN3C(=O)c4cccc5cccc(c45)C3=O)nnc2-c2ccncc2)cc1` + COC(=O)c1ccc([C@H]2c3[nH]c4ccccc4c3C[C@H](C(=O)OC)N2C(=O)CCl)cc1 [RSL3], the relative cell viability came out at 0.324 in assay [1] and 0.56 in assay [2].

For the compound `CC(C)=CCC[C@](C)(O[C@@H]1O[C@H](CO)[C@@H](O)[C@H](O)[C@H]1O)[C@H]1CC[C@]2(C)[C@@H]1[C@H](O)C[C@@H]1[C@@]3(C)CC[C@H](O[C@@H]4O[C@H](CO)[C@@H](O)[C@H](O)[C@H]4O[C@@H]4O[C@H](CO)[C@@H](O)[C@H](O)[C@H]4O)C(C)(C)[C@@H]3CC[C@]12C` [Ginsenoside Rd] + COC(=O)c1ccc([C@H]2c3[nH]c4ccccc4c3C[C@H](C(=O)OC)N2C(=O)CCl)cc1 [RSL3], the relative cell viability in assay [1] is 0.616; in assay [2], 0.478.

On to `COc1ccc(-c2coc3cc(OC)ccc3c2=O)cc1` [4',7-Dimethoxyisoflavone] + COC(=O)c1ccc([C@H]2c3[nH]c4ccccc4c3C[C@H](C(=O)OC)N2C(=O)CCl)cc1 [RSL3], for which the figures for the relative cell viability in assay [1] and in assay [2] were 0.251 and 0.36, respectively.

For the compound `CCCCCCS(=O)(=O)NC(=O)c1ccc(CSCc2ccc(-c3ccccc3)cc2)cc1` + COC(=O)c1ccc([C@H]2c3[nH]c4ccccc4c3C[C@H](C(=O)OC)N2C(=O)CCl)cc1 [RSL3], the relative cell viability was found to be 0.403 in assay [1] and 0.676 in assay [2].

In the case of `CC(=O)O[C@H](CC=C(C)C)C1=CC(=O)c2c(O)ccc(O)c2C1=O` [Acetyl shikonin] + COC(=O)c1ccc([C@H]2c3[nH]c4ccccc4c3C[C@H](C(=O)OC)N2C(=O)CCl)cc1 [RSL3], the relative cell viability in assay [1] was determined as 0.665; in assay [2], 0.681.

For the compound `Cn1nc(C(=O)N(Cc2ccccc2)Cc2ccc(C(=O)O)cc2)c2c1-c1cc(Cl)ccc1OC2` [Nidufexor] + COC(=O)c1ccc([C@H]2c3[nH]c4ccccc4c3C[C@H](C(=O)OC)N2C(=O)CCl)cc1 [RSL3], the results for the relative cell viability in assay [1] and in assay [2] were 0.488 and 0.673, respectively.

Regarding `CCCCCCCCCCCCCCOc1ccc(C(=O)O)o1` + COC(=O)c1ccc([C@H]2c3[nH]c4ccccc4c3C[C@H](C(=O)OC)N2C(=O)CCl)cc1 [RSL3], the relative cell viability in assay [1] was 0.613; in assay [2], 0.673.

In the case of `CCc1ccc(CCOc2ccc(CC3SC(=O)NC3=O)cc2)nc1` (configuration not stated) [Pioglitazone] + COC(=O)c1ccc([C@H]2c3[nH]c4ccccc4c3C[C@H](C(=O)OC)N2C(=O)CCl)cc1 [RSL3], the results for the relative cell viability in assay [1] and in assay [2] were 0.919 and 0.629, respectively.

In the case of `COc1ccc(C(=O)/C=C/c2ccccc2)cc1` [4'-Methoxychalcone] + COC(=O)c1ccc([C@H]2c3[nH]c4ccccc4c3C[C@H](C(=O)OC)N2C(=O)CCl)cc1 [RSL3], the relative cell viability in assay [1] worked out at 0.282; in assay [2] it was 0.582.

For the compound `O=C(O)Cn1nnc(-c2cc(N3CCC(Oc4cc(F)ccc4Br)CC3)no2)n1` + COC(=O)c1ccc([C@H]2c3[nH]c4ccccc4c3C[C@H](C(=O)OC)N2C(=O)CCl)cc1 [RSL3], the relative cell viability in assay [1] turned out to be 0.428; in assay [2], 0.632.

Regarding `COc1ccc(-c2cc(=O)c3c(O)c(OC)c(O)cc3o2)cc1OC` [Eupatilin] + COC(=O)c1ccc([C@H]2c3[nH]c4ccccc4c3C[C@H](C(=O)OC)N2C(=O)CCl)cc1 [RSL3], the relative cell viability in assay [1] amounted to 0.354; in assay [2], 0.496.

`COc1ccc(N(C(=O)Nc2c(C)cccc2C)c2cc(Nc3ccc(N4CCN(C)CC4)cc3)ncn2)c(OC)c1` + COC(=O)c1ccc([C@H]2c3[nH]c4ccccc4c3C[C@H](C(=O)OC)N2C(=O)CCl)cc1 [RSL3]: the relative cell viability in assay [1] was found to be 0.624; in assay [2], 0.576.

Consider `CCC(=O)O[C@]1(C(=O)SCF)[C@H](C)C[C@H]2[C@@H]3C[C@H](F)C4=CC(=O)C=C[C@]4(C)[C@@]3(F)[C@@H](O)C[C@@]21C` [Fluticasone propionate] + COC(=O)c1ccc([C@H]2c3[nH]c4ccccc4c3C[C@H](C(=O)OC)N2C(=O)CCl)cc1 [RSL3], for which the figures for the relative cell viability in assay [1] and in assay [2] were 0.751 and 0.566, respectively.

With `CC(C)Cc1ccc([C@H](C)C(=O)O)cc1` [Dexibuprofen] + COC(=O)c1ccc([C@H]2c3[nH]c4ccccc4c3C[C@H](C(=O)OC)N2C(=O)CCl)cc1 [RSL3], the relative cell viability in assay [1] was 1.03; in assay [2] it was 0.606.

On to `Nc1cccc(S(=O)(=O)N2CCCN(S(=O)(=O)c3ccc4c(c3)OCCO4)CC2)c1` + COC(=O)c1ccc([C@H]2c3[nH]c4ccccc4c3C[C@H](C(=O)OC)N2C(=O)CCl)cc1 [RSL3], for which the relative cell viability was found to be 0.382 in assay [1] and 0.632 in assay [2].
